“And” between values parts separate entries of the source, which are not always exact repeats. Equal entries are not always repeated. Records with an inconclusive call do not appear. Where a call stands in place of a potency, no number is given. A structure can be active in one record and inactive in another. The source made the active and inactive calls. Unless noted, calls come from the whole dose curve; as a rule, active = well fitted curve in the direction sought with a large enough effect in the repeat runs; inconclusive = weak or mixed curves; inactive = no such curve, though single readings can be large; an effect the other way counts as inactive or inconclusive.
Assays:
[1] = qHTS assay to identify small molecule antagonists of the glucocorticoid receptor (GR) signaling pathway - cell viability counter screen (AID 720693); note: nearly all actives have a fitted effect of over 55% in size
[2] = qHTS assay for identifying genotoxic compounds that show differential cytotoxicity against isogenic chicken DT40 cell lines with known DNA damage response pathways - wild type cell line (AID 743012); note: nearly all actives have a fitted effect of over 60% in size; note: potency is the fitted concentration of half-maximal effect
Procedure, shortened: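 Luminescent ATP viability signal (CellTiter-Glo, 30 min RT) recorded after wild type DT40 cells were incubated with compounds for 40 h at 37 C/5% CO2.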

[3] = qHTS assay for identifying genotoxic compounds that show differential cytotoxicity against isogenic chicken DT40 cell lines with known DNA damage response pathways - Rev3 mutant cell line (AID 743014); note: nearly all actives have a fitted effect of over 55% in size; note: potency is the fitted concentration of half-maximal effect
[4] = qHTS assay for identifying genotoxic compounds that show differential cytotoxicity against isogenic chicken DT40 cell lines with known DNA damage response pathways - Rad54/Ku70 mutant cell line (AID 743015); note: nearly all actives have a fitted effect of over 60% in size; note: potency is the fitted concentration of half-maximal effect
[5] = qHTS assay to identify small molecule antagonists of the androgen receptor (AR) signaling pathway - cell viability counter screen (AID 743033; note: nearly all actives have a fitted effect of over 45% in size)
[6] = qHTS assay to identify small molecule antagonists of the thyroid receptor (TR) signaling pathway - cell viability counter screen (AID 743064); note: nearly all actives have a fitted effect of over 50% in size
Procedure, shortened: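 Counter screen for cytotoxicity: compound plus T3 (1 nM final) on GH3.TRE-Luc cells, 23.5 h at 37 °C, then fluorescence viability readout with CellTiter-Fluor.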

[7] = test system: thyroid hormone receptor (rat, GH3 cells); experiment: qHTS assay to identify small molecule agonists of the thyroid receptor (TR) signaling pathway (AID 743066; calls by dose curve)
[8] = qHTS assay to identify small molecule antagonists of the estrogen receptor alpha (ER-alpha) signaling pathway - cell viability counter screen (AID 743074; calls by dose curve; note: nearly all actives have a fitted effect of over 45% in size; note: potency is the fitted concentration of half-maximal effect)
Aromatase (Homo sapiens) = Aromatase (Homo sapiens) (UniProt P11511); experiment: qHTS assay to identify aromatase inhibitors (AID 743083); note: nearly all actives have a fitted effect of over 55% in size
Aromatase (Homo sapiens), sequence (P11511 whole entry, looked up): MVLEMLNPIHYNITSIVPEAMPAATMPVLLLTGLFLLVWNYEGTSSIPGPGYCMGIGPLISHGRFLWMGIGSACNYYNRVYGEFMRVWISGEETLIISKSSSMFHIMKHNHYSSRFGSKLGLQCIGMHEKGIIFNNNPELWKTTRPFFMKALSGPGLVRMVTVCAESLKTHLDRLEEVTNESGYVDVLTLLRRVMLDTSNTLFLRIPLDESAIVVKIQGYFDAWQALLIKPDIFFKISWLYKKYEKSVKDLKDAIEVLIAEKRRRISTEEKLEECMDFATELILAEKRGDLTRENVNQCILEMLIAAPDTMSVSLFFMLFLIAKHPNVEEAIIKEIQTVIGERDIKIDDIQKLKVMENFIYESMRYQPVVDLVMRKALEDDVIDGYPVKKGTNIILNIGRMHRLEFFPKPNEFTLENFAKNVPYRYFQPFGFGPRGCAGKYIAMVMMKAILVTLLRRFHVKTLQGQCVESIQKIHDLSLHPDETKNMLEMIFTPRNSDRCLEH

[9] = qHTS assay to identify small molecule antagonists of the thyroid receptor (TR) signaling pathway (AID 743065); note: nearly all actives have a fitted effect of over 55% in size
Procedure, shortened: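 GH3.TRE-Luc rat pituitary cells carrying two TR response elements driving luciferase were plated for 4 h, given compound plus 1 nM T3 (final), and incubated 23.5 h at 37 C. ONE-Glo luminescence measured reporter inhibition; CellTiter-Fluor fluorescence tracked cytotoxicity.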

[10] = molecular target: Estrogen receptor (Homo sapiens) (UniProt P03372); experiment: qHTS assay to identify small molecule antagonists of the estrogen receptor alpha (ER-alpha) signaling pathway (AID 743069; active = well fitted curve in the direction sought with a large enough effect in the signal ratio in the repeat runs, not every such curve was filed as active; the % refers to the signal ratio)
Estrogen receptor (Homo sapiens), sequence (P03372 whole entry, looked up): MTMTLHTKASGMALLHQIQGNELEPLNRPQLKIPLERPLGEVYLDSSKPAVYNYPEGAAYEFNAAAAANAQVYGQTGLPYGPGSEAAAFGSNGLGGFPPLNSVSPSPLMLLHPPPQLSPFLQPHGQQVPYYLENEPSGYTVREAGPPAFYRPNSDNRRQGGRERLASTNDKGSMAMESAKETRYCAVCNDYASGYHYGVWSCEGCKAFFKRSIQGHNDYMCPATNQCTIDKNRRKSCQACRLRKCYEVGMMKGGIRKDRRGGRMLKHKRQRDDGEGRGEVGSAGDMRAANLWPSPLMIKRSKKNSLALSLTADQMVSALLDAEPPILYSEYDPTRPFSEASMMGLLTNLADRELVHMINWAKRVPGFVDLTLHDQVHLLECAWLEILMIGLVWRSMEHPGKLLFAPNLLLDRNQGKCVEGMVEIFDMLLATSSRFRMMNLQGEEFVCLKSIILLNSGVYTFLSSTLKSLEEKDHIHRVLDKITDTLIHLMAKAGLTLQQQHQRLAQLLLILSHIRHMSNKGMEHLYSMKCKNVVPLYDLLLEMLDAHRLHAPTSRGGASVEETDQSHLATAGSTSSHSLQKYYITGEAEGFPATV
Procedure, shortened: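 Screening used a UAS-driven beta-lactamase reporter integrated into HEK293 cells expressing ER-alpha, stimulated with 17beta-estradiol alongside test compounds over 18 hr at 37C; signal came from LiveBLAzer B/G FRET fluorescence.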

[11] = molecular target: Estrogen receptor (Homo sapiens) (UniProt P03372); experiment: qHTS assay to identify small molecule agonists of the estrogen receptor alpha (ER-alpha) signaling pathway (AID 743075; calls by dose curve)
[12] = molecular target: Estrogen receptor (Homo sapiens) (UniProt P03372); experiment: qHTS assay to identify small molecule agonists of the estrogen receptor alpha (ER-alpha) signaling pathway using the BG1 cell line (AID 743079); settings: BG1Luc4E2 cells, ERE-luciferase agonist, 22 h; activation: at 70.3 µM (top of the series); note: nearly all actives have a fitted effect of over 20% in size
[13] = qHTS assay to identify small molecule antagonists of the estrogen receptor alpha (ER-alpha) signaling pathway using the BG1 cell line (AID 743080; calls by dose curve;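 note: BG1 cells stimulated with 17beta-estradiol alongside compound; nearly all actives have a fitted effect of over 25% in size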)
Procedure, shortened: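 BG1Luc4E2, endogenous ER-alpha, 4xERE-luc; 5 d charcoal-stripped FBS, phenol red free; 24 h plating; cpd + 17beta-estradiol 21.5 h, 37 C/5% CO2; CellTiter-Fluor viability 30 min, then ONE-Glo luciferase 30 min RT.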

[14] = qHTS assay to identify small molecule antagonists of the estrogen receptor alpha (ER-alpha) signaling pathway using the BG1 cell line - cell viability counter screen (AID 743081);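 note: compound given together with 17beta-estradiol as the ER stimulus; nearly all actives have a fitted effect of over 45% in size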
[15] = qHTS assay to identify small molecule antagonists of the androgen receptor (AR) signaling pathway using the MDA cell line - cell viability counter screen (AID 743041; note: nearly all actives have a fitted effect of over 45% in size)
Procedure, shortened: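 qHTS viability read-out; MDA-kb2 AR-luc; R1881-stimulated; 16 h exposure at 37C, 0% CO2; CellTiter-Fluor, 30 min; fluorescence intensity.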

[16] = molecular target: Androgen receptor (Homo sapiens) (UniProt P10275); experiment: qHTS assay to identify small molecule agonists of the androgen receptor (AR) signaling pathway using the MDA cell line (AID 743040; note: nearly all actives have a fitted effect of over 20% in size)
Androgen receptor (Homo sapiens), sequence (P10275 whole entry, looked up): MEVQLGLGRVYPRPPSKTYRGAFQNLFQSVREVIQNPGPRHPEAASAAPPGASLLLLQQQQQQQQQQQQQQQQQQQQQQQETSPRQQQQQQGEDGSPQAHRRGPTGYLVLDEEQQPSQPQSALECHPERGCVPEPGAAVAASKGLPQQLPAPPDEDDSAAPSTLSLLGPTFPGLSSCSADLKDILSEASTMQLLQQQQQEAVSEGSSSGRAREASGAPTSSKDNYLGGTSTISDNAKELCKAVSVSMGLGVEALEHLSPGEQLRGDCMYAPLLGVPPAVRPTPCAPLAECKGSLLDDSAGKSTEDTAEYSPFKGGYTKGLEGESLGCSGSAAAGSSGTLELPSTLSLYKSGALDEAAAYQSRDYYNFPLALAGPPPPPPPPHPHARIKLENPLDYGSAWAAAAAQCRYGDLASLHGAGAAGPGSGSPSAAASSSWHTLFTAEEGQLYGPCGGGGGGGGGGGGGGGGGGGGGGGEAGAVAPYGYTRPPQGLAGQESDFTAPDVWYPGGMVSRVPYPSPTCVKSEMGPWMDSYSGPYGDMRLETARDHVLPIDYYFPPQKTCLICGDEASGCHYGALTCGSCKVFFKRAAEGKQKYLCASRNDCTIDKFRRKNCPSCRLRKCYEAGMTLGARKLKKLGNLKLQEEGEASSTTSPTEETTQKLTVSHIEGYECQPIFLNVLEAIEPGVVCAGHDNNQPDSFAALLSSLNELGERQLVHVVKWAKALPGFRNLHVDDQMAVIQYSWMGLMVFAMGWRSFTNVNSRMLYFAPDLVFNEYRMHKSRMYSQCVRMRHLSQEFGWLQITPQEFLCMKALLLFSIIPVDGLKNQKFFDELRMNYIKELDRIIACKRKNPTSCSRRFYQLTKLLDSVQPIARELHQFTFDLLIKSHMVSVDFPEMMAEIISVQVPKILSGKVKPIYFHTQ
Procedure, shortened: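 Agonist activity is measured as luciferase luminescence in human MDA-kb2 cells whose MMTV reporter responds to both AR and GR. Compounds in DMSO incubate 16 h at 37C, 0% CO2, and ONE-Glo is read after 30 min.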

[17] = molecular target: Androgen receptor (Homo sapiens) (UniProt P10275); experiment: qHTS assay to identify small molecule antagonists of the androgen receptor (AR) signaling pathway using the MDA cell line (AID 743042; note: nearly all actives have a fitted effect of over 55% in size)
Procedure, shortened: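 MDA-kb2 cells (human breast carcinoma, stably carrying an MMTV-luciferase reporter responsive to AR and GR) were plated at 3,000 cells/well and preincubated 5 hr at 37C, then given compound plus R1881 agonist for 16 h. ONE-Glo luminescence was read.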

Row | SMILES | Potency [1] | Potency [2] | Potency [3] | Potency [4] | Potency [5] | Potency [6] | outcome [7] | Potency [8] | Potency (Aromatase (Homo sapiens)) | Potency [9] | Potency [10] | Potency [11] | Potency [12] | Potency [13] | Potency [14] | Potency [15] | Potency [16] | Potency [17]
1 | CCCC1C(CC)=CC(CC)=CN1c1ccccc1 (centres undefined) | inactive | 2730 nM (active) | 2170 nM (active) | 1930 nM (active) | inactive | inactive | inactive | inactive | inactive | – | – | – | – | – | – | – | – | –
2 | CC(N)CN (centres undefined) | inactive | inactive | inactive | inactive | inactive | inactive | inactive | inactive | inactive | inactive | inactive | inactive | inactive | inactive | inactive | – | – | –
3 | O=C(O)c1cccnc1C(=O)O | inactive | inactive | inactive | inactive | – | inactive | inactive | inactive | inactive | inactive | inactive | inactive | inactive | inactive | inactive | inactive | – | –
4 | CC1=NN(c2ccc(C(=O)O)cc2)C(=O)C1 | inactive | inactive | inactive | inactive | – | – | – | inactive | inactive | inactive | – | – | – | – | inactive | inactive | inactive | inactive
5 | O=S1OCCO1 | inactive | inactive | inactive | inactive | – | inactive | inactive | inactive | inactive | inactive | inactive | inactive | inactive | inactive | inactive | inactive | – | –
6 | Cc1cc(O)c(C(C)C)cc1Cl | inactive | inactive | inactive and 61.1 µM (active) | inactive and 48.6 µM (active) | – | – | inactive | inactive and 49 µM (active) | inactive | inactive | inactive | inactive | inactive | inactive | inactive | inactive | – | –

— PubChem BioAssay (Tox21)
